Shown are actives, neighbours in structure and some others; about 3.2% of the full set was active somewhere.
TMEM16A act = activates or potentiates the mouse TMEM16A chloride channel; AID 623877; B-score at 10 µM; HEK293 TMEM16A/YFP-H148Q/I152L, iodide quench fluorescence; stronger effect = lower value; actives 0.3% (n = 340,000); Q8BHY3;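 active = fluorescence-ratio B-score plate-corrected deviation score at least 3 library SD below zero, with starting fluorescence score within 5 deviations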;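 also: channel opened by trigger with iodide after compound preincubation; score built on the fluorescence ratio of max minus min over baseline; more negative score means more quench and so TMEM16A activation or potentiation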
CHT allo act = allosterically activates the human high affinity choline transporter. actives 0.49% (n = 310,000). CHT-expressing cells, membrane potential dye, choline EC20; stronger effect = higher value; LV-AA mutant CHT in HEK293 cells. B-score at 10 µM. Q9GZV3;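 active = initial fluorescence not abnormally high and integrated response B-score, plate-corrected, over 3 SD above library mean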
PHOSPHO1 block = PHOSPHO1 (human) inhibition. inhibition, % at 13.3 µM. actives 1.1% (n = 290,000). recombinant PHOSPHO1, absorbance phosphatase assay. Q8TCT1; in the data active = inhibition above about 60%
Target sequence (Q8TCT1 whole entry, looked up): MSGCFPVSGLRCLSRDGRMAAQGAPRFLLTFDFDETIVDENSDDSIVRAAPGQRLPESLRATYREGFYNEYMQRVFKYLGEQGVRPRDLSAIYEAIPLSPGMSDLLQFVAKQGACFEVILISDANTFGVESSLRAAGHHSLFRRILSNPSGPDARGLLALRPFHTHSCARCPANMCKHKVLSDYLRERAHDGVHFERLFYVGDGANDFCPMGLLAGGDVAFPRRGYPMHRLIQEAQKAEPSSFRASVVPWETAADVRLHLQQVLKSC
HDAC3 inh = blocks human histone deacetylase 3 | O15379 | inhibition, % at 8.3 µM | actives 0.15% (n = 320,000) | recombinant HDAC3, fluorogenic peptide/trypsin coupled, fluorescence | AID 2718; in the data active = inhibition above about 26%, passing the limit was not always enough
CHT block = inhibits the human high affinity choline transporter; Q9GZV3; CHT-expressing cells, membrane potential dye, choline response; stronger effect = lower value; B-score at 10 µM; actives 0.86% (n = 310,000);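 active = B-score over 3 SD under the library average, and starting fluorescence ratio not unusually high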;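 also: choline stimulus applied at its EC90 after an EC20 pre-addition; B-score computed on integrated fluorescence ratio after choline addition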
ANO1 block = inhibitors of mouse TMEM16A calcium-activated chloride channel; normalized B-score (activity score, 25-100; higher = stronger inhibition) at 10 µM; Q8BHY3; HEK293 TMEM16A/YFP iodide influx fluorescence, ionomycin; actives 1.2% (n = 310,000);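 active = ratio plate-corrected score three or more library SD toward inhibition, starting fluorescence score within five deviations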;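 also: score derived from kinetic fluorescence span divided by baseline fluorescence per well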
CHT act confirm = human CHT activation, confirmatory screen; actives 91% (n = 2,500); AID 504833; activation, % at 10 µM; shares compounds with CHT allo act; CHT-expressing cells, membrane potential dye fluorescence (FDSS); % of choline EC20–EC90 response window; HEK293 expressing CHT LV-AA mutant; choline added at its EC20;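 active = primary screen active, with duplicate mean activation above negative control mean plus 3 SD, cut at about 11% in these data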
HEK293 MP dye = activity in parental HEK293 cells lacking CHT; shares compounds with CHT allo act; membrane potential dye fluorescence (FDSS); measured after EC20 choline addition; ratio readout change at 10 µM, hits read low; actives 62% (n = 2,500); AID 623908;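 active = duplicate-averaged ratio beyond 3 SD from buffer wells, up or down, though filed actives are nearly all decreases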
Hits are given with their value; n = inactive; x = not tested or not shown; ! = not confirmed by another sample.

SMILES	TMEM16A act	CHT allo act	PHOSPHO1 block	HDAC3 inh	CHT block	ANO1 block	CHT act confirm	HEK293 MP dye
O=C1c2ccccc2C(=O)N1CCOc1ccccc1	n	n	x	n	n	n	x	x
Cn1nnc2c[n+](CC(=O)c3ccc4ccccc4c3)cc(Br)c21	n	10.4	n	n	n	n	58.4	-93.6
CCN(CC)CCNc1ccnc2cc(Cl)ccc12	n	7.4	n	n	n	n	50.9	-84.2
Cn1c(-c2ccccn2)[n+](C)c2ccccc21	n	n	n	n	n	n	44.0	-36.9
Cc1nnc2n(-c3ccccc3)c(=O)c3c4c(sc3n12)CCCC4	n	6.46	n	n	n	n	26.1	-40.3
Cc1cc(C)c(OCC(=O)OCC(=O)N2CCN(C(=O)c3ccco3)CC2)c(C)c1	n	n	x	n	n	n	x	x
O=S(=O)(c1cccc(-c2nnc(SCc3ccc(Cl)cc3)o2)c1)N1CCCCC1	n	n	n	n	n	n	x	x
CC/C(=C/c1sc2ccc(C)cc2[n+]1CCCS(=O)(=O)[O-])SC	x	6.78	n	n	n	n	48.0	n
c1ccc(-c2ccccc2OCCCN2CCCC2)cc1	n	n	n	n	n	n	n	n
Cc1nn(-c2ccccc2)c(N)c1Sc1ccc([N+](=O)[O-])cc1	n	6.9	n	n	n	n	36	n
COc1cc(Nc2ccc(S(=O)(=O)N3CCN(C)CC3)cc2[N+](=O)[O-])cc(OC)c1	n	n	x	n	n	n	n	-21.1
COc1ccc(C(=O)Nc2cccc(C(=O)NCc3ccco3)c2)cc1	n	n	n	n	n	n	x	x
COc1ccc(C(O)c2nccc3cc(OC)c(OC)cc23)cc1OC (centres undefined)	n	9.21	n	n	n	n	59.0	-74.3
CCCCCn1c2c(c(=N)c3ccccc31)CCC2	n	6.7	n	n	n	n	41	-65
O=C(C[C@H]1C/C=C\C[C@@H](Cc2ccc(F)cc2)C(=O)O[C@@H](c2ccccc2)CNC1=O)N[C@@H](CO)Cc1ccccc1	n	x	x	n	x	x	x	x
CCCC[C@@H]1C[C@H]1[C@@H](NC(=O)c1cccs1)c1ccc(Cl)cc1	x	n	n	n	n	n	28.6	n
CCC1CCCCN1C(=O)N[C@@H](CCSC)C(=O)OC (some centres undefined)	n	n	n	n	n	n	x	x
COc1ccc(Cn2c(-c3ccc(C)cc3)c[n+]3ccccc23)cc1	n	10.9	n	n	n	n	61.9	-50.9
COc1cc(C(=O)Nc2scc(-c3ccccc3)c2C(=O)O)cc(OC)c1OC	n	n	n	n	n	n	x	x
CCN(CC)CCCNc1cc(C)nc2cc(-c3cccs3)nn12	n	9.09	n	n	n	n	62.0	-84.2
COc1ccc(N2CCN(C(=O)COC(=O)c3cccc(OC)c3O)CC2)cc1	n	x	x	n	x	x	x	x
c1cc(-c2nnc(-c3ccncc3)o2)ccn1	n	8.74	n	n	n	n	76.9	-59.5
O=C(NC(=O)c1c(Cl)cccc1Cl)Nc1ccc(Oc2cccnc2)nc1	n	n	n	n	n	n	x	x
CC(=O)c1cccc(NC(=O)c2ccc(N(C)S(=O)(=O)c3ccc(C)cc3)cc2)c1	n	n	n	n	n	n	x	x
O=C(CCCN1C(=O)/C(=C/c2cccs2)SC1=S)Nc1ccc(O)c(C(=O)O)c1	x	x	n	x	x	x	x	x
SMILES	TMEM16A act	CHT allo act	PHOSPHO1 block	HDAC3 inh	CHT block	ANO1 block	CHT act confirm	HEK293 MP dye
CN(C)CCOC(=O)NC12CC3CC(CC(C3)C1)C2	n	n	n	n	n	n	x	x
CCOc1ccccc1N1C(=O)CC(Sc2n[nH]c(-c3ccccc3)n2)C1=O (centres undefined)	n	n	n	n	n	n	x	x
CCC(C)c1nc2c(c(N3CCC3=O)c1-c1ccccc1)CCCC2 (centres undefined)	n	n	x	n	n	n	x	x
Cc1ccnc(NC(=O)C(C)N2C(=O)c3ccccc3S2(=O)=O)c1 (centres undefined)	n	10.4	x	n	n	n	n	n
CC(C)c1cc(-c2cc(C(=O)Nc3ccccc3)on2)nc(NCC2CC2)n1	x	n	x	n	n	n	x	x
Cc1c(CCOC(=O)c2cc([N+](=O)[O-])cc([N+](=O)[O-])c2)sc[n+]1CCCCS(=O)(=O)[O-]	n	n	n	n	n	n	12	-21
Cc1cccc2cc(C3CC(c4cccs4)=NN3C(=O)CCC(=O)O)c(Cl)nc12 (centres undefined)	n	n	n	n	n	n	x	x
O=C1c2cccc3cccc(c23)C(=O)N1CCN1CCN(CC(O)COc2ccccc2)CC1 (centres undefined)	n	n	n	n	n	n	n	n
CN(Cc1ccc(F)cc1)C(=O)C(c1ccccc1)c1ccccc1	n	n	n	n	n	n	36.5	n
Cc1[nH]n(S(=O)(=O)Cc2ccccc2)c(=O)c1N=Nc1ccccc1Cl	n	n	n	n	n	n	x	x
O=C(NC1CCCCC1)C(c1cccs1)N(Cc1cccs1)C(=O)c1cccs1 (centres undefined)	n	9.21	n	n	n	n	29.7	n
CC1(C)CC(NC(=O)c2cc(COc3cccc(C(F)(F)F)c3)on2)CCO1 (centres undefined)	n	n	n	n	n	n	x	x
Cc1ccc(NC(=O)c2oc3ccc(S(=O)(=O)N4CCOCC4)cc3c2C)cc1C	n	n	n	n	n	n	x	x
Cn1c(Cc2ccccc2)[n+](C)c2ccccc21	n	n	n	n	n	n	48.9	-41
Cc1cccc(COCC(Cc2ccccc2)N2CCN(C(=O)c3ccc(C(F)(F)F)cc3)CCC2=O)c1 (centres undefined)	n	n	n	n	n	n	35	n
CCN(CC)CCn1c2ccc(F)cc2c2nc(C)sc21	n	n	n	n	n	n	27.4	-62.8
Cc1sc2c3ccsc3ccc2[n+]1C	n	10	n	n	n	n	66	n
Cc1cc(C(=O)NNC(=S)NCc2ccccc2)cs1	n	n	n	n	n	n	x	x
